According to PubChem BioAssay AID1259415 (National Center for Advancing Translational Sciences (NCATS), 2018):
Hit rate of the full screen: of about 410,000 compounds, about 18,000 (4.4%) were called active. Another 7% or so got no clear call; they are omitted. The sample as a whole holds a higher share of actives than the screen did. Unmarked numbers belong to inactive results. No stated cut-off is given here; in the data, active means activity change below about -60%; inconclusive means no clear call, values can overlap the other calls; inactive means above about -39%.

experiment: qHTS Assay for inhibitors of the human cytomegalovirus (HCMV); conditions: HFF cells, HCMV-luciferase reporter, 72 h; at 57.5 µM; hits give low values
Outline: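 Two compound doses tested in HFFs infected with HCMV-luciferase, MOI 1 PFU/cell, 72 h at 37C. Lysate luminescence read with OneGlo; data normalized against buffer-only and 10uM Salinomycin inhibitor controls.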
On the % scale 0 is the no-effect control and ±100 the full control effect.

| SMILES | activity change, negative = inhibition |
| --- | --- |
| O=C(NCc1ccccc1CN1CCCC1)c1cccc(S(=O)(=O)Nc2ccc(F)cc2)c1 | 56.8% |
| COc1cc(C2c3c(oc4ccccc4c3=O)C(=O)N2c2nc(C)c(C)s2)ccc1O (centres undefined) | -20.1% |
| CCOC(=O)c1c(-c2ccc(C)cc2)csc1/N=C(\C)C1=C(O)c2ccccc2C1=O | -62.8% (active) |
| O=C(CN1c2ccccc2S(=O)(=O)c2ccccc21)Nc1cccc(C(F)(F)F)c1 | 14.4% |
| O=[N+]([O-])c1ccc(Oc2ccc(F)cc2Br)c2ccncc12 | -78.1% (active) |
| O=C1OC(C(=O)Nc2cccc(Br)c2)Cc2ccccc21 (centres undefined) | 7.91% |
| CCOc1ccc2oc(=O)cc(CN3CCN(C(=O)c4ccc(F)cc4)CC3)c2c1 | -25.5% |
| CC1=C(C(=O)Nc2ccccc2)C(c2ccc(C)cc2)n2nc(SCc3ccccc3C)nc2N1 (centres undefined) | 1.28% |
| O=C(CSc1ccsc1[N+](=O)[O-])N1CCCCC1 | 3.43% |
| O=C(CCS(=O)(=O)c1ccc2c(c1)NC(=O)CO2)Nc1cccc(C(F)(F)F)c1 | -106% (active) |
| Cc1cccc(N2CCN(C(=O)c3cc4c(=O)oc5ccccc5c4s3)CC2C)c1 (centres undefined) | 1.15% |
| Cc1ccccc1OCCOc1ccc([N+](=O)[O-])cc1/C=N/n1cnnc1 | -98.2% (active) |
| COCCCNC(=S)NNC(=O)C(O)(c1ccccc1)c1ccccc1 | -17.8% |
| O=C(CSc1nnc(N2CCOCC2)n1-c1cccc(F)c1)N1CCN(c2ccccn2)CC1 | -18.8% |
| CCC(C)NC(=O)Cn1c(=O)n(-c2ccc(Cl)cc2)c(=O)c2c3c(sc21)CCCC3 (centres undefined) | 12.8% |
| Nc1nc(SCC(=O)Nc2ccc(Cl)c([N+](=O)[O-])c2)n[nH]1 | -9.65% |
| CCCCCn1nnnc1C1c2ccccc2C(=O)N1Cc1ccco1 (centres undefined) | -25.7% |
| COc1cc(NS(=O)(=O)c2ccc3ccccc3c2)c2ncccc2c1 | -79.8% (active) |
| CC(C)NC(=O)c1ccccc1S(=O)c1ccccc1C#N (centres undefined) | -72.2% (active) |
| O=C(C[C@H]1CC[C@H]2[C@@H](COC[C@H](O)CN2C(=O)c2ccccn2)O1)N1CCN(c2ccccc2)CC1 | -65.2% (active) |
| COc1ccccc1N1CCN(c2ncnc3onc(-c4ccc(F)cc4)c23)CC1 | -11.8% |
| Cc1ccc(N2CCN(c3ccc([N+](=O)[O-])cn3)CC2)c(C)c1 | -6% |
| FC(F)(F)c1cc(Nc2nc3ccccc3c3nncn23)ccc1Cl | -13.6% |

| SMILES | activity change, negative = inhibition |
| --- | --- |
| O=C(CSc1nc2c(c(=O)[nH]1)CN(Cc1ccc(F)cc1)CC2)Nc1ccccc1Cl | -10.3% |
| Clc1cccc(Cl)c1Cl | -15.9% |
| CC(Cc1ccccc1)NCCC(c1ccccc1)c1ccccc1 (centres undefined) | -91.4% (active) |
| CCc1cnc2c(c1SCC(=O)c1ccccc1)c(=O)n(C)c(=O)n2C | -3.48% |
| Cc1ccc(-c2nn(CCC(=O)Nc3ccc(OC(F)(F)F)cc3)c(=O)c3ccccc23)cc1 | 0.866% |
| COc1ccc(CCNCc2c(-c3ccccc3)n(C)c3ccccc23)cc1 | -5.91% |
| Cc1nn(C(C)C(=O)NCCc2ccccc2)c(=O)c2c1sc1ccccc12 (centres undefined) | -39.3% |
| O=C(/C=C/Sc1ncn[nH]1)c1ccc(Cl)cc1 | -76.4% (active) |
| C=C(C)CSc1nc(N)c2c3c(sc2n1)CCC3 | 31.9% |
| Cc1ccc2c(=O)c(C(=O)c3ccc(F)cc3)cn(CC(=O)NC3CCCCC3)c2n1 | 6.71% |
| CN1CCN(Cc2nc3cc(NC(=O)COc4ccc([N+](=O)[O-])cc4)ccc3n2C)CC1 | 18.6% |
| CCC(=O)Nc1c(C(=O)N2CCN(c3ccc(F)cc3)CC2)oc2ccccc12 | -20.1% |
| Cc1cn(C2C=CC(CO)O2)c(=O)[nH]c1=O (centres undefined) | -30.1% |
| Cc1ccc(C(=O)NC23CC4CC(CC(C4)C2)C3)c(Cl)c1 | 20.9% |
| COc1ccccc1C(=O)NCCn1cc(SCc2ccccc2Cl)c2ccccc21 | 20.2% |
| Cc1ccccc1-c1nc2cc(NC(=O)c3cccc(OCCC(C)C)c3)ccc2o1 | -15.9% |
| CCOC(=O)c1ccc(NC(=O)CCn2cnnn2)cc1 | 20.5% |
| COc1cccc(C(c2c(O)cc(C)n(Cc3ccco3)c2=O)N2CCN(c3ccccc3)CC2)c1 (centres undefined) | 7.72% |
| CC(=O)c1ccc(NC(=O)COc2ccccc2-c2nc(-c3ccccc3)no2)cc1 | 13.9% |
| NS(=O)(=O)c1ccc(CNC(=O)c2cnccn2)cc1 | 8.17% |
| O=C(Nc1ccc(Cl)cc1)c1cccc(OC(=S)N2CCOCC2)c1 | -103% (active) |
| Cc1ccc(C)n1-c1nnc(N2CCC(C(=O)NCc3ccccc3Cl)CC2)s1 | -16.5% |
| COc1ccccc1OCCC(=O)OCC(=O)NCc1ccccc1 | 14.2% |

| SMILES | activity change, negative = inhibition |
| --- | --- |
| Cc1cc(C)nc(N2C(=O)CC(Cc3ccccc3)C2=O)n1 (centres undefined) | -1.22% |
| CC(C)CCN(C(=O)Nc1ccc(Cl)c(Cl)c1)C(C)c1cccs1 (centres undefined) | 15.6% |
| CCOc1ccc(-c2cc3nc(C4CCN(C(=O)OC(C)(C)C)CC4)c(C(=O)Nc4cccc(CC)c4)cn3n2)cc1 | -18.2% |
| Cc1ccccc1-c1nc(NC(C)C)nc2cc(-c3ccccc3)sc12 | -8.38% |
| Nc1[nH]c(C(=O)c2ccccc2)c(-c2ccncc2)c1C(=O)NCc1cccc2ccccc12 | -19.1% |
| Cc1ccc2nc(-c3ccc(Br)cc3)cn2c1 | -89.7% (active) |
| COc1ccc(N2CCN(c3ccc([N+](=O)[O-])nc3)CC2)cc1 | -29.8% |
| CCOC(=O)c1oc2ccc(S(=O)(=O)n3nc(-c4ccccc4OC)cc3N)cc2c1C | 0.413% |
| O=C(CCc1cn(Cc2ccc(F)cc2)c2ccccc12)NC1CCCCC1 | 4.53% |
| Cc1ccc(C(=O)Nc2c(C(=O)NC(C)(C)C)oc3ccccc23)cc1 | -18.8% |
| CCc1nnc(NC(=O)C2CCCN2S(=O)(=O)c2ccccc2)s1 (centres undefined) | -60.4% (active) |
| COc1ccc(C(=O)Nc2ccc(-n3nncc3-c3ccccc3)cc2)cc1OC | -6.64% |
| CCC(=O)N1c2ccccc2CC1C(=O)N1CCN(c2ccccc2F)CC1 (centres undefined) | 3.71% |
| COc1cccc(CNC(=O)Cc2csc3nc(-c4ccccc4)cn23)c1 | -6.98% |
| O=[N+]([O-])c1ccccc1-c1cc(-c2ccccc2[N+](=O)[O-])on1 | 24.9% |
| CC(=O)N1CCCc2cc(S(=O)(=O)N3CCC(C(=O)NC4CCCCC4)CC3)ccc21 | 6.82% |
| Cc1[nH]c(N)nc(=S)c1CCCNc1ccccc1 | -99.8% (active) |
| O=C1c2ccccc2C(=O)N1CCOc1ccc(F)cc1 | -3.7% |
| COCCNC(=O)CSc1nc(-c2ccccc2)[nH]c1-c1ccc(C)cc1 | -25.2% |
| Cn1c(=O)c2c(nc(NCc3ccccc3)n2CC(N)=O)n(C)c1=O | -13.4% |
| CC(=O)c1ccc(NC(=O)CSc2nnc(NC(=O)Nc3ccccc3)s2)cc1 | 103% |
| CCCSc1nc2sc3c(c2c(=O)n1-c1cccc(Br)c1)CC(C)(C)OC3 | -0.221% |
| O=C(/C=C/c1ccc(OCc2c(F)cccc2Cl)cc1)N1CCOCC1 | -85.8% (active) |

| SMILES | activity change, negative = inhibition |
| --- | --- |
| NS(=O)(=O)c1ccc(NC(=O)COC(=O)C2(c3ccc(F)cc3)CCCC2)cc1 | -61.5% (active) |
| CCN(C(=O)Cn1cc(S(=O)(=O)N2CCN(c3ccccc3F)CC2)c2ccccc2c1=O)c1ccc(C)c(C)c1 | 3.86% |
| CC1CC(C)CN(C(=O)CSc2ccsc2[N+](=O)[O-])C1 (centres undefined) | -70.8% (active) |
| C/C(=N\NC(=O)c1cccnc1)c1ccc(-n2ccnc2)cc1 | -16.6% |
| Cc1cc2c(cc3c(SCc4nc(-c5ccccc5)oc4C)nnc(C)n32)o1 | -3.85% |
| COc1ccc(Nc2ncnc3ccc(Br)cc23)c(OC)c1 | -98.7% (active) |
| CC1(C)OC(=O)C2=C(C[C@@H](C3CC3)O[C@H]2c2ccc(Cl)cc2)O1 | -11.9% |
| COC(=O)c1cc(S(=O)(=O)N2CCN(c3cc(C)ccc3C)CC2)c[nH]1 | 9.83% |
| Cc1ccc(N(CC(=O)NCc2ccc(Cl)cc2)S(=O)(=O)N(C)C)cc1 | -16.9% |
| CC(C)(CSc1nncn1/N=C/c1ccco1)NS(=O)(=O)c1ccc(Cl)cc1 | -28.3% |
| Cc1cc2n(n1)C(c1cc(C(C)(C)C)c(O)cc1O)Nc1ccccc1-2 (centres undefined) | -23.1% |
| CCN(CCCCOC(=O)c1ccc(OC)c(OC)c1)C(C)Cc1ccc(OC)cc1 (centres undefined) | -37% |
| COc1cc2c(=O)c(S(=O)(=O)c3ccc(C(C)C)cc3)cn(Cc3ccccc3C)c2cc1OC | 23.6% |
| O=C(NCCc1ccccn1)c1cc(C(=O)C2CCCCC2)c[nH]1 | 24.3% |
| Cc1cccn2c(=O)c3cc(C(=O)NCCN4CCOCC4)c(=N)n(Cc4cccnc4)c3nc12 | -86% (active) |
| CCCC12CN3CC(CCC)(CN(C1)C3c1c[nH]c3ccc(OC)cc13)C2=O (centres undefined) | 14% |
| O=C(C[C@H]1C/C=C\C[C@@H](NC(=O)OCC2c3ccccc3-c3ccccc32)C(=O)O[C@@H](c2ccccc2)CNC1=O)N[C@H](CO)Cc1ccccc1 | -86.9% (active) |
| O=C(NCc1ccccc1)C1=C[C@H](C2CC2)C[C@H](OCc2ccc(CO)cc2)O1 | 7.43% |
| CCCCC[C@H](C)N1C[C@@H](COCc2ccccc2)Oc2cc(N3CCC[C@@H]3CO)ccc2S1(=O)=O | 15% |
| Cc1cccc2c1-c1sc(C(=O)Nc3ccc(F)cc3F)cc1CO2 | -12.8% |
